Laboratory results taken from PubChem BioAssay (EPA / NIEHS).
Records with an inconclusive call do not appear. Active and inactive are the calls of the source. The calls were made as follows, unless noted: active = hit-call score of the fitted dose curve at least 0.9, where 1 is the maximum; inactive = score below 0.9.

Key:
[1] = ATG_RORE_CIS: Attagene CIS-FACTORIAL HepG2 Assay for human RAR-related Orphan Receptor Element (RORE) (AID 2282959); conditions: HepG2 Attagene cis-factorial RORE reporter, mRNA; actives raise or lower the signal
Outline: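 Endogenous factor activity at a cis response element is read as reporter transcript levels in HepG2 cells, 24 h post-dose. Transcripts are quantified by RT-PCR with capillary electrophoresis, and data fitted in both directions against DMSO.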

[2] = ATG_Sox_CIS: Attagene CIS-FACTORIAL HepG2 Assay for human SRY-box transcription factor (SOX) (AID 2282960); conditions: HepG2 Attagene cis-factorial SOX reporter, mRNA; actives raise or lower the signal
Outline: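 Measures mRNA induction of a SOX1-associated reporter in HepG2 after 24 h dosing. Fluorescently labelled RT-PCR fragments are separated by capillary electrophoresis, and gain or loss relative to DMSO control is fitted.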

[3] = biological target: Transcription factor Sp1 (Homo sapiens) (UniProt P08047); test: ATG_Sp1_CIS: Attagene CIS-FACTORIAL HepG2 Assay for human Specificity Protein 1 (Sp1) (AID 2282961); conditions: HepG2 Sp1 cis-reporter transcription, actives raise or lower the signal
Outline: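 Cells: HepG2, transiently transfected with cis-regulated multiplexed reporters. Exposure: 24 h. Detection: reporter transcripts amplified, fluorescently labeled, restriction-digested and sized by capillary electrophoresis. Analysis: bidirectional fit relative to DMSO.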

[4] = ATG_SREBP_CIS: Attagene CIS-FACTORIAL HepG2 Assay for human Sterol Regulatory Element Binding (SREBP) (AID 2282962); conditions: HepG2 Attagene cis-factorial SREBP reporter, mRNA; actives raise or lower the signal
Outline: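 Transfected HepG2 (cis-regulated reporter library, endogenous TFs) → compound 24 h → total RNA → oligo(dT) RT → reporter-specific PCR → FAM primer extension, HpaI cut → CE fluorescence. Fit bidirectional vs DMSO.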

[5] = biological target: Signal transducer and activator of transcription 3 (Homo sapiens) (UniProt P40763); test: ATG_STAT3_CIS: Attagene CIS-FACTORIAL HepG2 Assay for human Signal Transducer and Activator of Transcription 3 (STAT3) (AID 2282963); conditions: HepG2, Attagene cis-factorial STAT3 reporter transcription; actives raise or lower the signal
Outline: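 HepG2 cells transiently transfected with cis-element-driven multiple reporter transcription units; after 24 h chemical exposure, reporter mRNA measured by RT-PCR, 6-FAM primer-extension labelling, HpaI digestion and capillary electrophoresis. Bidirectional fitting versus DMSO baseline.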

[6] = ATG_TA_CIS: Attagene CIS-FACTORIAL HepG2 Assay for human TA Basal Promoter (AID 2282964); conditions: HepG2 Attagene CIS-factorial TA basal promoter reporter; actives raise or lower the signal
Outline: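 Background-control readout: TA basal promoter reporter mRNA, fitted in both directions relative to DMSO. Measured by RT-PCR and capillary electrophoresis 24 hours after treating HepG2 human liver cells transiently carrying multiplexed cis-regulated reporter constructs.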

[7] = ATG_TCF_b_cat_CIS: Attagene CIS-FACTORIAL HepG2 Assay for human T-Cell-Factor with beta-catenin (TCF/b-cat) (AID 2282965); conditions: HepG2 TCF/beta-catenin cis-reporter transcription, actives raise or lower the signal
Outline: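 HepG2 cells transiently transfected with multiple cis-promoter-regulated reporter transcription units, so endogenous transcription factor activity is measured. Reporter mRNA read 24 hours after dosing by RT-PCR, fluorescent labelling and capillary electrophoresis; bidirectional fitting against DMSO.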

[8] = ATG_TAL_CIS: Attagene CIS-FACTORIAL HepG2 Assay for human TAL Basal Promoter (AID 2282966); conditions: HepG2 Attagene cis-factorial TAL promoter reporter; actives raise or lower the signal;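 also: background control endpoint measuring basal TAL promoter reporter mRNA not a specific factor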
Outline: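 HepG2 cells transiently transfected with multiplexed cis-promoter reporter units, dosed 24 h. Reporter mRNA quantified by RT-PCR, 6-FAM labelling, HpaI digestion and capillary electrophoresis; TAL basal promoter serves as background control, fitted bidirectionally versus DMSO.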

[9] = ATG_VDRE_CIS: Attagene CIS-FACTORIAL HepG2 Assay for human Vitamin D Receptor Element (VDRE) (AID 2282968); conditions: HepG2 VDRE cis-reporter transcription, actives raise or lower the signal
Outline: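 HepG2 cells transiently transfected with cis-element reporter units, dosed 24 h; reporter mRNA measured by RT-PCR, 6-FAM labeling, HpaI digestion and capillary electrophoresis. Activity fitted bidirectionally against DMSO baseline.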

[10] = biological target: Estrogen receptor (Homo sapiens) (UniProt P03372); test: ATG_ERa_TRANS: Attagene TRANS-FACTORIAL HepG2 Assay for human Estrogen Receptor alpha (ERa) (AID 2282970; active = hit-call score of the fitted dose curve at least 0.9, where 1 is the maximum); conditions: HepG2 Attagene TRANS ERa GAL4 reporter, mRNA
Outline: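 HepG2 cells transiently transfected with multiplexed GAL4-UAS reporter units read out chimeric NR-Gal4 activity. After 24 h compound exposure, reporter mRNA was quantified by RT-PCR, 6-FAM labeling, HpaI digestion and capillary electrophoresis, relative to DMSO.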

[11] = biological target: X-box-binding protein 1 (Homo sapiens) (UniProt P17861); test: ATG_Xbp1_CIS: Attagene CIS-FACTORIAL HepG2 Assay for human X-box Binding Protein 1 (XBP1) (AID 2282972); conditions: HepG2 XBP1 cis-element reporter, Attagene multiplex; actives raise or lower the signal
Outline: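 HepG2, transient MRTU transfection (cis-promoter driven), 24 h compound exposure. Total RNA → oligo(dT) RT → PCR → 6-FAM labeling → HpaI cut → CE. Bidirectional fit vs DMSO.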

[12] = biological target: Glucocorticoid receptor (Homo sapiens) (UniProt P04150); test: ATG_GR_TRANS: Attagene TRANS-FACTORIAL HepG2 Assay for human Glucocorticoid Receptor (GR) (AID 2282978; active = hit-call score of the fitted dose curve at least 0.9, where 1 is the maximum;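 also: activators score as hits since higher reporter transcript over DMSO is fitted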); conditions: HepG2 Attagene TRANS GR reporter, mRNA transcription
Outline: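 Reporter transcript levels, detected by fluorescence after RT-PCR and capillary electrophoresis, served as the endpoint. HepG2 cells bearing transfected GAL4-UAS reporters responsive to NR-GAL4 chimeras were incubated with compound 24 h; DMSO defined baseline.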

[13] = ATG_M_19_TRANS: Attagene TRANS-FACTORIAL HepG2 Assay for M19 Transcription Factor (Internal Marker) (AID 2282974; active = hit-call score of the fitted dose curve at least 0.9, where 1 is the maximum); conditions: HepG2 Attagene TRANS-FACTORIAL M19 internal marker reporter
Outline: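 Reporter mRNA induction was measured in transfected HepG2 cells 24 h after dosing. Endpoint fitted upward relative to DMSO and serves as a background control within the multiplexed TRANS panel.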

[14] = biological target: Androgen receptor (Homo sapiens) (UniProt P10275); test: ATG_AR_TRANS: Attagene TRANS-FACTORIAL HepG2 Assay for human Androgen Receptor (AR) (AID 2282973; active = hit-call score of the fitted dose curve at least 0.9, where 1 is the maximum); conditions: HepG2 Attagene TRANS-FACTORIAL AR reporter transcription
Outline: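 HepG2 cells transiently transfected with AR-Gal4 chimera and GAL4-UAS reporter units; chemical exposure 24 h. Reporter mRNA quantified by RT-PCR with fluorescent labelling and capillary electrophoresis; gain-of-signal fitted against DMSO.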

[15] = ATG_GAL4_TRANS: Attagene TRANS-FACTORIAL HepG2 Assay for GAL4 (Internal Marker) (AID 2282976; active = hit-call score of the fitted dose curve at least 0.9, where 1 is the maximum); conditions: HepG2 Attagene TRANS GAL4 internal marker reporter
Outline: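 Background-control readout: GAL4-UAS reporter transcript in transiently transfected HepG2 cells after 24 h compound exposure. Measured by RT-PCR, 6-FAM primer extension, HpaI digest and capillary electrophoresis; gain-of-signal fit versus DMSO.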

[16] = ATG_TGFb_CIS: Attagene CIS-FACTORIAL HepG2 Assay for human Transforming Growth Factor (TGF) (AID 2282967); conditions: HepG2 Attagene CIS TGFb reporter, mRNA transcription; actives raise or lower the signal
Outline: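 Endogenous TGFB1-linked transcription factor activity read as reporter mRNA via RT-PCR and capillary electrophoresis, 24 h after dosing transiently transfected HepG2 cells. Gain or loss of signal fitted relative to DMSO.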

[17] = biological target: Nuclear receptor subfamily 1 group I member 3 (Homo sapiens) (UniProt Q14994); test: ATG_CAR_TRANS: Attagene TRANS-FACTORIAL HepG2 Assay for human Constitutive Androstane Receptor (CAR) (AID 2282969; active = hit-call score of the fitted dose curve at least 0.9, where 1 is the maximum;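 also: activators raise reporter mRNA above DMSO so AC50 marks induction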); conditions: HepG2 Attagene TRANS-FACTORIAL CAR reporter
Outline: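 HepG2 cells transiently transfected with multiplexed GAL4-UAS reporter units expressing chimeric NR-Gal4 proteins; compound exposure 24 h. Reporter mRNA measured by RT-PCR, 6-FAM labelling, HpaI digestion and capillary electrophoresis; gain-of-signal fitted against DMSO baseline.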

[18] = biological target: Steroid hormone receptor ERR1 (Homo sapiens) (UniProt P11474); test: ATG_ERRa_TRANS: Attagene TRANS-FACTORIAL HepG2 Assay for human Estrogen-Related Receptor alpha (ERRa) (AID 2282971; active = hit-call score of the fitted dose curve at least 0.9, where 1 is the maximum); conditions: HepG2 Attagene TRANS reporter, ERRa transactivation
Outline: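 HepG2 cells transiently transfected with GAL4-UAS reporter units and chimeric NR-Gal4 constructs; after 24 hour compound incubation, reporter mRNA quantified by RT-PCR, fluorescent labelling and capillary electrophoresis, gain of signal versus DMSO.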

Chain of Estrogen receptor (Homo sapiens) (P03372 whole entry, looked up, the tested form may be a part): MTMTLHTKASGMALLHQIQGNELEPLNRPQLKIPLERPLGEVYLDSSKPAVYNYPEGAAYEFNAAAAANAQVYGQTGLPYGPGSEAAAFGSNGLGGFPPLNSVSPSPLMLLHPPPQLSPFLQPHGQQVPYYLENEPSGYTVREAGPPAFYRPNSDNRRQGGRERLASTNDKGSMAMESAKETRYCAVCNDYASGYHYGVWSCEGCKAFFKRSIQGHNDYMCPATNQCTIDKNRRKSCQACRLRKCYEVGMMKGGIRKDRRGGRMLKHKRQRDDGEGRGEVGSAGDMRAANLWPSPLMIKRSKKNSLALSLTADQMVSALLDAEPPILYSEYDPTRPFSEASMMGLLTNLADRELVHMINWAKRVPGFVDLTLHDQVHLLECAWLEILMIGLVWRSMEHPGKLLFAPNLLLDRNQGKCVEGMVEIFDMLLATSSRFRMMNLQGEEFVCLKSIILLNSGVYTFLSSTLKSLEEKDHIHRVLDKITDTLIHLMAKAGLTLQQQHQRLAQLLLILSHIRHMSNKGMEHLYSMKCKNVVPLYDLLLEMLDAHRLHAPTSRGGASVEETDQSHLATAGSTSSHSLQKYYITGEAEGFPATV
Chain of Glucocorticoid receptor (Homo sapiens) (P04150 whole entry, looked up, the tested form may be a part): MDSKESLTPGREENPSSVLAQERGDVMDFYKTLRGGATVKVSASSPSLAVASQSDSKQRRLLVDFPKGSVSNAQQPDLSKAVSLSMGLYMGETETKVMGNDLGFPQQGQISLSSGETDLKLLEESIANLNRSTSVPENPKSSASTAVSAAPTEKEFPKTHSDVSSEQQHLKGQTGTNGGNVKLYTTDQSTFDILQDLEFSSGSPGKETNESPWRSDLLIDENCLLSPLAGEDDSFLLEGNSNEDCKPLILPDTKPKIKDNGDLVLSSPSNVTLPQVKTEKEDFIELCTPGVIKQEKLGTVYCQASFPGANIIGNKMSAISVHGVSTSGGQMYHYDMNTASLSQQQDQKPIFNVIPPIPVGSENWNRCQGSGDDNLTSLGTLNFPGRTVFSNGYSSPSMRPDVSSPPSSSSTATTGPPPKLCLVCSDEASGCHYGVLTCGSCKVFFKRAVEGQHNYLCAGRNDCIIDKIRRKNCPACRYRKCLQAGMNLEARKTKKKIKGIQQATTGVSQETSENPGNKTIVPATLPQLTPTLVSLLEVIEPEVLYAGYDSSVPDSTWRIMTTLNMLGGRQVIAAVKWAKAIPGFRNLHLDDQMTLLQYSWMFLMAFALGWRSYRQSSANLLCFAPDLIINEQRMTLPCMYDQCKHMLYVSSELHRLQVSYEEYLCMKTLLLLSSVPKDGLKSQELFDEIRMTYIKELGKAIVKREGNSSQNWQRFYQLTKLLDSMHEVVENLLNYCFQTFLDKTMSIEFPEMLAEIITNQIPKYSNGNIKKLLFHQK
Chain of Signal transducer and activator of transcription 3 (Homo sapiens) (P40763 whole entry, looked up): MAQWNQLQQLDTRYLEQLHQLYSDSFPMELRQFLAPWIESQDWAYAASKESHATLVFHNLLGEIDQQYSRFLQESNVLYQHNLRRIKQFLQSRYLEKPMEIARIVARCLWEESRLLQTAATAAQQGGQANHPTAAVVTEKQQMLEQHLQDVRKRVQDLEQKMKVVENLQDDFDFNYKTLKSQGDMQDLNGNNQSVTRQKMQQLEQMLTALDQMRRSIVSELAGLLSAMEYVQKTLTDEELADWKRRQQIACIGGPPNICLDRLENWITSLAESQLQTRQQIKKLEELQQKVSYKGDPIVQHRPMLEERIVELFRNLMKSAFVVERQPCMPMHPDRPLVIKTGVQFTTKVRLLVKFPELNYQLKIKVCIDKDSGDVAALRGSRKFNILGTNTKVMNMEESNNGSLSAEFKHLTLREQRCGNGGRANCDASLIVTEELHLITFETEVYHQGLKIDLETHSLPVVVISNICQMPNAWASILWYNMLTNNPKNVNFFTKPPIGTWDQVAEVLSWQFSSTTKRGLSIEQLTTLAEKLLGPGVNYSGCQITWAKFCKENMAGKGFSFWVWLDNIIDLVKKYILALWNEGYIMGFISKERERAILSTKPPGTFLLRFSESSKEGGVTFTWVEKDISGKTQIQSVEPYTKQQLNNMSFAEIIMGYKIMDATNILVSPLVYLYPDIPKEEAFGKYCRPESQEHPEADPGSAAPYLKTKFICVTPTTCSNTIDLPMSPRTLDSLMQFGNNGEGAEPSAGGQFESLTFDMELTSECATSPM
Chain of X-box-binding protein 1 (Homo sapiens) (P17861 whole entry, looked up): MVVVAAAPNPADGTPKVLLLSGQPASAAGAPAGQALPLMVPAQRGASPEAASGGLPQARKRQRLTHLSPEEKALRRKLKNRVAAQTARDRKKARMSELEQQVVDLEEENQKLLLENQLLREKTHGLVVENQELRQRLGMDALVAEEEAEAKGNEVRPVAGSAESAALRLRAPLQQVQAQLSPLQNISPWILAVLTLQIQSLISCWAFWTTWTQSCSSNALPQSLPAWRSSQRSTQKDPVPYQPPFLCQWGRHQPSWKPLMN
Chain of Transcription factor Sp1 (Homo sapiens) (P08047 whole entry, looked up): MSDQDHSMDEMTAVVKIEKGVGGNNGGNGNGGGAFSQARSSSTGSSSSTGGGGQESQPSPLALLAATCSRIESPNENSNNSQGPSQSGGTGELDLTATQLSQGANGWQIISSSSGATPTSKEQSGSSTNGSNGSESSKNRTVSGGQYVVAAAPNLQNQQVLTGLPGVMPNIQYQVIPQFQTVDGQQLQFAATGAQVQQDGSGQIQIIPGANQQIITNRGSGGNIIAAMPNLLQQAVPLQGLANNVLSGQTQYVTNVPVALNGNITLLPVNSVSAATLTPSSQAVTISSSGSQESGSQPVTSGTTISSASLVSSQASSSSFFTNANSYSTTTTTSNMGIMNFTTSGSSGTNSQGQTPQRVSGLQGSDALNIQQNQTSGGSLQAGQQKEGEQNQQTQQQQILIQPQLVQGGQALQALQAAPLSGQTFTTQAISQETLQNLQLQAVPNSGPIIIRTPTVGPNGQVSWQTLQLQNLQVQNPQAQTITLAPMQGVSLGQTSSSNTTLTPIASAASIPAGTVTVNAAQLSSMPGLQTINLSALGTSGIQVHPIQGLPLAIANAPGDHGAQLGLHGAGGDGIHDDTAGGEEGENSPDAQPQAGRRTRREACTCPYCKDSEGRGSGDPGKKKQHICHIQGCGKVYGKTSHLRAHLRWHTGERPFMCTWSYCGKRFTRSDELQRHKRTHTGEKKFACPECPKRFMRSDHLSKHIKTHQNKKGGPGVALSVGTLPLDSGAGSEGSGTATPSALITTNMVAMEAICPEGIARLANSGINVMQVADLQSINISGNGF
Chain of Androgen receptor (Homo sapiens) (P10275 whole entry, looked up, the tested form may be a part): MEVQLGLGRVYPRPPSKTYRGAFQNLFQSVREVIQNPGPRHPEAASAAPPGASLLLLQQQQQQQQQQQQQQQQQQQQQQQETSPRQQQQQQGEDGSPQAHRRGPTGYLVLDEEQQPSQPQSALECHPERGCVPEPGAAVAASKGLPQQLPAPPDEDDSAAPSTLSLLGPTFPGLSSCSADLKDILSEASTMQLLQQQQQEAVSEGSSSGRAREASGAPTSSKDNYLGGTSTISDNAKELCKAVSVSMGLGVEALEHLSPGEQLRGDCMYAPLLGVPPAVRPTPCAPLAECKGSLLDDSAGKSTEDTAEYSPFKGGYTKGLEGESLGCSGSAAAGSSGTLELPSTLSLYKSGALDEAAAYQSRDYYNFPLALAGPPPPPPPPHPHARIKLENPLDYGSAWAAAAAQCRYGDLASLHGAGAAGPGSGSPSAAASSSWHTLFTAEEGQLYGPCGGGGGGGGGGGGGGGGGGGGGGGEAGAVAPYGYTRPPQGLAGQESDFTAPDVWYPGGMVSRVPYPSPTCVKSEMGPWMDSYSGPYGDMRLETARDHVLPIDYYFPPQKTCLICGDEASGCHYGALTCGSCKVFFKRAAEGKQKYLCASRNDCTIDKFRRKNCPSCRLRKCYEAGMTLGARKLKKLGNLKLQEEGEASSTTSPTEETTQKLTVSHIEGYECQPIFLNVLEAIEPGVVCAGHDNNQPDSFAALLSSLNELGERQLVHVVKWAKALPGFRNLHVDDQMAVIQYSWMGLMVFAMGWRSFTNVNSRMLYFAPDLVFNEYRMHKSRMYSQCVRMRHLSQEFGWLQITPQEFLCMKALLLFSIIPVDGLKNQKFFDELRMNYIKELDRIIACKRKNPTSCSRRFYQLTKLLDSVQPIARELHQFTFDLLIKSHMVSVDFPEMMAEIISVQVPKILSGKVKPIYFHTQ
Chain of Nuclear receptor subfamily 1 group I member 3 (Homo sapiens) (Q14994 whole entry, looked up, the tested form may be a part): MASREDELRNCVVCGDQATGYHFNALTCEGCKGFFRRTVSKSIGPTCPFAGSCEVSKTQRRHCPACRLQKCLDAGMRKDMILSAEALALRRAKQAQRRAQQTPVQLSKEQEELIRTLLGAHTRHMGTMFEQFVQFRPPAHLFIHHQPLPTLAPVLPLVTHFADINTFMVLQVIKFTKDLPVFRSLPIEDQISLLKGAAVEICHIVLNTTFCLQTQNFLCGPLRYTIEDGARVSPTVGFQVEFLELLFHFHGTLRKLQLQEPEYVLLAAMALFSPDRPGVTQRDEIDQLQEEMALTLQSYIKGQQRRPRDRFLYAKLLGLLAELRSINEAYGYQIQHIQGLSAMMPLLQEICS
Chain of Steroid hormone receptor ERR1 (Homo sapiens) (P11474 whole entry, looked up, the tested form may be a part): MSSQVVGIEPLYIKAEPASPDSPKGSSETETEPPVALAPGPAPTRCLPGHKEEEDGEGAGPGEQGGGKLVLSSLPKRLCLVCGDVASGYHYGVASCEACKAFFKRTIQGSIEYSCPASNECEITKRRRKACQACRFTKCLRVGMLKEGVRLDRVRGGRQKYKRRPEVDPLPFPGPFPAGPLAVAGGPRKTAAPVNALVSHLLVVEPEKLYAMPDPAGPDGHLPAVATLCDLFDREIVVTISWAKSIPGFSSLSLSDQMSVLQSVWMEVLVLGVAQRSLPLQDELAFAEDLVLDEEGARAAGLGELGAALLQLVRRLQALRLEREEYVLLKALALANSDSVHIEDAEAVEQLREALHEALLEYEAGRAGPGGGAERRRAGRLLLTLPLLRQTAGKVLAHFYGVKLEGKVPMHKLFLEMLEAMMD

SMILES: C=C(C)C(=O)[O][Sn]([CH2]CCC)([CH2]CCC)[CH2]CCC
- outcome [1]: inactive
- outcome [2]: inactive
- outcome [3]: inactive
- outcome [4]: inactive
- outcome [5]: inactive
- AC50 [6]: 0.591 µM (active)
- outcome [7]: inactive
- outcome [8]: inactive
- AC50 [9]: 0.185 µM (active)
- outcome [10]: inactive
- AC50 [11]: 0.608 µM (active)
- AC50 [12]: 1.98 µM (active)

SMILES: ClC(Cl)=C(Cl)C(Cl)=C(Cl)Cl
- outcome [1]: inactive
- outcome [2]: inactive
- AC50 [3]: 160 µM (active)
- AC50 [4]: 156 µM (active)
- outcome [5]: inactive
- outcome [6]: inactive
- AC50 [7]: 40.4 µM (active)
- outcome [8]: inactive
- outcome [10]: inactive
- AC50 [11]: 137 µM (active)
- outcome [13]: inactive
- outcome [12]: inactive

SMILES: c1cc[c]([Hg][c]2ccccc2)cc1
- AC50 [1]: 25.6 µM (active)
- outcome [2]: inactive
- AC50 [3]: 24.5 µM (active)
- outcome [4]: inactive
- outcome [5]: inactive
- outcome [6]: inactive
- outcome [7]: inactive
- AC50 [9]: 27.3 µM (active)
- outcome [10]: inactive
- AC50 [11]: 18.7 µM (active)
- outcome [14]: inactive

SMILES: CC(=[OH+])/C=C(/C)[O-].CC(=[OH+])/C=C(/C)[O-].CC(=[OH+])/C=C(/C)[O-].[Al]
- outcome [1]: inactive
- outcome [2]: inactive
- outcome [3]: inactive
- outcome [4]: inactive
- outcome [5]: inactive
- outcome [6]: inactive
- outcome [7]: inactive
- outcome [8]: inactive
- outcome [9]: inactive
- outcome [11]: inactive
- outcome [13]: inactive
- outcome [15]: inactive

SMILES: O=C(CCl)CCl
- outcome [1]: inactive
- outcome [2]: inactive
- AC50 [3]: 33.4 µM (active)
- AC50 [4]: 46 µM (active)
- outcome [5]: inactive
- outcome [6]: inactive
- AC50 [7]: 23.4 µM (active)
- outcome [8]: inactive
- AC50 [9]: 45.4 µM (active)
- outcome [10]: inactive
- AC50 [11]: 48.1 µM (active)

SMILES: CCC[CH2][Sn]([CH2]CCC)([CH2]CCC)[O]C(=O)c1ccccc1
- outcome [2]: inactive
- outcome [3]: inactive
- outcome [4]: inactive
- outcome [5]: inactive
- outcome [6]: inactive
- outcome [7]: inactive
- outcome [8]: inactive
- outcome [16]: inactive
- AC50 [9]: 0.137 µM (active)
- AC50 [10]: 0.774 µM (active)
- outcome [11]: inactive
- outcome [15]: inactive

SMILES: COP(=S)(OC)Oc1c(Cl)cc(C)cc1Cl
- outcome [2]: inactive
- outcome [3]: inactive
- outcome [4]: inactive
- outcome [5]: inactive
- outcome [6]: inactive
- outcome [7]: inactive
- outcome [16]: inactive
- AC50 [9]: 7.7 µM (active)
- outcome [17]: inactive
- AC50 [10]: 3.3 µM (active)
- outcome [18]: inactive
- outcome [11]: inactive
- outcome [13]: inactive
- outcome [15]: inactive
- outcome [12]: inactive

SMILES: CCCCCCCCCl
- outcome [2]: inactive
- outcome [3]: inactive
- outcome [4]: inactive
- outcome [5]: inactive
- outcome [6]: inactive
- outcome [7]: inactive
- outcome [8]: inactive
- outcome [9]: inactive
- outcome [11]: inactive

SMILES: Cc1ccccc1C(=O)Nc1cccc(OC(C)C)c1
- outcome [1]: inactive
- outcome [2]: inactive
- outcome [3]: inactive
- outcome [4]: inactive
- outcome [5]: inactive
- outcome [6]: inactive
- outcome [7]: inactive
- outcome [8]: inactive
- outcome [16]: inactive
- outcome [11]: inactive
- outcome [14]: inactive
- outcome [13]: inactive
- outcome [12]: inactive
